Results: PubChem BioAssay AID1159580 (chemical genetic matrix, 2015)
The campaign covered roughly 5,500 compounds. About 2,000 (36%) were called active. Not shown: some 18% with an inconclusive outcome. Rule as the data show it: active = normalized growth mostly below about 0.91 (no sharp cut-off); inconclusive = no clear call, values can overlap the other calls; inactive = mostly above about 0.92. The list shows a part of the results.

Assay: chemical genetic growth profiling, strain panel (AID 1159580);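 also: tested at 20 µM; growth read once vehicle control cultures reached saturation at 30 °C; 1 = growth at the plate median or of vehicle wells; lower values mean less growth of the strain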
Conditions: S. cerevisiae deletion strains, growth OD

Measured: normalized growth

COc1ccc([C@H]2Oc3c(I)c(OC)cc(OC)c3C[C@@H]2O)cc1OC
inactive: locus YAL021C, strain ccr4, stronger effect = lower value 1.01 | locus YAL026C, strain drs2, stronger effect = lower value 1.01 | locus YAL030W, strain snc1, stronger effect = lower value 1.01 | locus YBL061C, strain skt5, stronger effect = lower value 1.01 | locus YBR009C, strain hhf1, stronger effect = lower value 1.01 | locus YBR021W, strain FUR4, stronger effect = lower value 1 | locus YBR023C, strain chs3, stronger effect = lower value 1.01 | locus YBR171W, strain sec66, stronger effect = lower value 1.01 | locus YBR229C, strain ROT2, stronger effect = lower value 1 | locus YBR231C, strain swc5, stronger effect = lower value 1.01 | locus YBR279W, strain paf1, stronger effect = lower value 1.03 | locus YCL011C, strain gbp2, stronger effect = lower value 1.02 | locus YCL016C, strain dcc1, stronger effect = lower value 1.02 | locus YCL029C, strain bik1, stronger effect = lower value 1.03 | locus YCL061C, strain MRC1, stronger effect = lower value 1.02 | locus YCL069W, strain vba3, stronger effect = lower value 1.02 | locus YCR088W, strain abp1, stronger effect = lower value 1.01 | locus YDL005C, strain med2, stronger effect = lower value 1.01 | locus YDL035C, strain GPR1, stronger effect = lower value 1.07 | locus YDL040C, strain nat1, stronger effect = lower value 1.01 | locus YDL074C, strain BRE1, stronger effect = lower value 1.1 | locus YDL101C, strain DUN1, stronger effect = lower value 1 | locus YDL134C, strain PPH21, stronger effect = lower value 1.03 | locus YDL185W, strain tfp1, stronger effect = lower value 1.03 | locus YDL192W, strain arf1, stronger effect = lower value 1.04 | locus YDR001C, strain nth1, stronger effect = lower value 1.02 | locus YDR069C, strain doa4, stronger effect = lower value 1.01 | locus YDR101C, strain arx1, stronger effect = lower value 1.04 | locus YDR137W, strain rgp1, stronger effect = lower value 0.982 | locus YDR150W, strain NUM1, stronger effect = lower value 1.02 | locus YDR159W, strain sac3, stronger effect = lower value 0.98 | locus YDR162C, strain NBP2, stronger effect = lower value 1.04 | locus YDR195W, strain ref2 1.01 | locus YDR297W, strain sur2, stronger effect = lower value 1.01 | locus YDR318W, strain mcm21, stronger effect = lower value 1.02 | locus YDR334W, strain swr1, stronger effect = lower value 1.02 | locus YDR335W, strain msn5, stronger effect = lower value 1.01 | locus YDR388W, stronger effect = lower value 1.02 | locus YDR392W, strain spt3, stronger effect = lower value 0.895 | locus YDR502C, strain sam2, stronger effect = lower value 1.02 | locus YEL003W, strain gim4, stronger effect = lower value 1.01 | locus YEL037C, strain rad23, stronger effect = lower value 1.01 | locus YEL061C, strain CIN8 (second series), stronger effect = lower value 1.02 | locus YER015W, strain faa2, stronger effect = lower value 1.02 | locus YER016W, strain bim1, stronger effect = lower value 1 | locus YER110C, stronger effect = lower value 1 | locus YER111C, strain swi4, stronger effect = lower value 1.01 | locus YER155C, strain BEM2 (second series), stronger effect = lower value 1 | locus YER155C, strain BEM2, stronger effect = lower value 0.996 | locus YER167W, strain BCK2, stronger effect = lower value 1.01 | locus YFR010W, strain ubp6, stronger effect = lower value 1.01 | locus YGL078C, strain dbp3, stronger effect = lower value 0.999 | locus YGL086W, strain mad1, stronger effect = lower value 0.997 | locus YGL167C, strain pmr1, stronger effect = lower value 1.01 | locus YGL173C, strain kem1, stronger effect = lower value 1.01 | locus YGL227W, strain vid30, stronger effect = lower value 1.02 | locus YGL240W, strain doc1, stronger effect = lower value 1.01 | locus YGL248W, strain PDE1, stronger effect = lower value 1.04 | locus YGL253W, strain hxk2, stronger effect = lower value 1.01 | locus YGR135W, strain pre9, stronger effect = lower value 1.03 | locus YGR252W, strain gcn5, stronger effect = lower value 1.06 | locus YHR013C, strain ard1, stronger effect = lower value 1.02 | locus YHR027C, strain rpn1, stronger effect = lower value 1.01 | locus YHR030C, strain SLT2, stronger effect = lower value 1 | locus YHR079C, strain IRE1 (second series), stronger effect = lower value 1.01 | locus YHR094C, strain hxt1, stronger effect = lower value 1.01 | locus YHR129C, strain ARP1, stronger effect = lower value 1.03 | locus YHR142W, strain chs7, stronger effect = lower value 1.03 | locus YHR200W, strain rpn10, stronger effect = lower value 1.07 | locus YIL066C, strain RNR3, stronger effect = lower value 1.02 | locus YIL073C, strain SPO22, stronger effect = lower value 1.08 | locus YIL125W, strain kgd1, stronger effect = lower value 1.03 | locus YIR030C, strain dcg1, stronger effect = lower value 1.03 | locus YJL092W, strain hpr5, stronger effect = lower value 1.01 | locus YJL095W, strain BCK1 (second series), stronger effect = lower value 1.02 | locus YJL095W, strain BCK1, stronger effect = lower value 1.05 | locus YJL115W, strain asf1, stronger effect = lower value 1.02 | locus YJL129C, strain trk1, stronger effect = lower value 1.02 | locus YJL134W, strain LCB3, stronger effect = lower value 1 | locus YJL154C, strain vps35, stronger effect = lower value 1.01 | locus YJL164C, strain tpk1, stronger effect = lower value 1.01 | locus YJL166W, strain qcr8, stronger effect = lower value 1.01 | locus YJL168C, strain set2, stronger effect = lower value 1.02 | locus YJL187C, strain SWE1 (second series), stronger effect = lower value 1 | locus YJL187C, strain SWE1, stronger effect = lower value 1.01 | locus YJR075W, strain HOC1, stronger effect = lower value 1.03 | locus YKL009W, strain mrt4, stronger effect = lower value 0.912 | locus YKL068W, stronger effect = lower value 0.976 | locus YKL085W, strain MDH1 (second series), stronger effect = lower value 0.971 | locus YKL085W, strain MDH1, stronger effect = lower value 0.971 | locus YKL160W, strain elf1, stronger effect = lower value 1.02 | locus YKR001C, strain vps1, stronger effect = lower value 1.06 | locus YKR026C, strain gcn3, stronger effect = lower value 1 | locus YKR091W, strain srl3, stronger effect = lower value 1.01 | locus YLL001W, strain dnm1, stronger effect = lower value 1.02 | locus YLL026W, stronger effect = lower value 1 | locus YLL041C, strain sdh2, stronger effect = lower value 1.01 | locus YLR027C, strain aat2, stronger effect = lower value 1.01 | locus YLR039C, strain RIC1, stronger effect = lower value 1.2 | locus YLR058C, strain SHM2, stronger effect = lower value 1.02 | locus YLR102C, strain apc9, stronger effect = lower value 1.01 | locus YLR221C, strain rsa3, stronger effect = lower value 1.02 | locus YLR258W, strain gsy2, stronger effect = lower value 1 | locus YLR262C, strain YPT6 (second series), stronger effect = lower value 1.01 | locus YLR268W, strain sec22, stronger effect = lower value 1.05 | locus YLR320W, strain mms22, stronger effect = lower value 1.03 | locus YLR330W, strain CHS5, stronger effect = lower value 1.02 | locus YLR342W, strain FKS1 (second series), stronger effect = lower value 1.06 | locus YLR342W, strain FKS1, stronger effect = lower value 1.01 | locus YLR357W, strain rsc2, stronger effect = lower value 1.03 | locus YLR370C, strain arc18, stronger effect = lower value 1.01 | locus YLR371W, strain rom2, stronger effect = lower value 1.05 | locus YLR384C, strain iki3, stronger effect = lower value 1.01 | locus YLR418C, strain cdc73, stronger effect = lower value 1.05 | locus YML016C, strain PPZ1, stronger effect = lower value 1.01 | locus YML032C, strain rad52, stronger effect = lower value 1.03 | locus YML120C, strain ndi1, stronger effect = lower value 1.01 | locus YML124C, strain tub3, stronger effect = lower value 1.02 | locus YMR058W, strain fet3, stronger effect = lower value 1.01 | locus YMR078C, strain ctf18, stronger effect = lower value 1.01 | locus YMR125W, strain sto1, stronger effect = lower value 1.03 | locus YMR129W, stronger effect = lower value 1.01 | locus YMR205C, strain PFK2, stronger effect = lower value 1.01 | locus YMR223W, strain ubp8, stronger effect = lower value 1.06 | locus YMR231W, strain pep5, stronger effect = lower value 1 | locus YMR263W, strain SAP30, stronger effect = lower value 1.04 | locus YMR307W, strain GAS1, stronger effect = lower value 1.2 | locus YNL067W, strain RPL9B, stronger effect = lower value 1.02 | locus YNL071W, strain lat1, stronger effect = lower value 1.01 | locus YNL128W, strain TEP1, stronger effect = lower value 1.04 | locus YNL209W, strain ssb2, stronger effect = lower value 1.04 | locus YNL233W, strain BNI4, stronger effect = lower value 1.04 | locus YNL248C, strain rpa49, stronger effect = lower value 1.01 | locus YNL250W, strain rad50, stronger effect = lower value 0.961 | locus YNL271C, strain bni1, stronger effect = lower value 1.03 | locus YNL298W, strain CLA4, stronger effect = lower value 0.985 | locus YNL307C, strain MCK1, stronger effect = lower value 1.01 | locus YNL322C, strain KRE1 (second series), stronger effect = lower value 1.01 | locus YNR049C, strain mso1, stronger effect = lower value 1.01 | locus YNR052C, strain pop2, stronger effect = lower value 1.01 | locus YOL006C, strain TOP1, stronger effect = lower value 1.23 | locus YOL012C, strain htz1 0.906 | locus YOL147C, strain pex11, stronger effect = lower value 1.02 | locus YOR001W, strain rrp6, stronger effect = lower value 0.997 | locus YOR061W, strain CKA2, stronger effect = lower value 0.999 | locus YOR069W, strain VPS5, stronger effect = lower value 1.02 | locus YOR070C, strain gyp1, stronger effect = lower value 1.02 | locus YOR080W, strain dia2, stronger effect = lower value 1.01 | locus YOR083W, strain WHI5, stronger effect = lower value 1.03 | locus YOR106W, strain vam3, stronger effect = lower value 1.03 | locus YOR136W, strain idh2, stronger effect = lower value 1.02 | locus YOR144C, strain elg1, stronger effect = lower value 1.04 | locus YOR184W, strain ser1, stronger effect = lower value 1.08 | locus YOR265W, strain rbl2, stronger effect = lower value 1 | locus YOR270C, strain vph1, stronger effect = lower value 1.04 | locus YOR290C, strain snf2, stronger effect = lower value 1.01 | locus YOR316C, strain cot1, stronger effect = lower value 1.04 | locus YPL051W, strain arl3, stronger effect = lower value 0.993 | locus YPL055C, strain LGE1, stronger effect = lower value 1.12 | locus YPL078C, strain atp4, stronger effect = lower value 1.02 | locus YPL106C, strain sse1, stronger effect = lower value 1.01 | locus YPL240C, strain hsp82, stronger effect = lower value 1.01 | locus YPR119W, strain clb2, stronger effect = lower value 1.03 | locus YPR141C, strain kar3, stronger effect = lower value 1.02 | locus YPR163C, strain tif3, stronger effect = lower value 1.02 | locus YPR167C, strain met16, stronger effect = lower value 1.04 | strain wtn01, stronger effect = lower value 1.02
